Test results as given in PubChem BioAssay (NCI).
This is part of a sample that, as a whole, favours compounds with a hit. Of some 83,000 tested, about 20% had one in any assay.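 Single-dose data. Exposure time 48 hours. Values below 10 considered active.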 Values without a mark were called inactive. Calls of active or inactive are those of the source.

Assays:
Experiment in all cases: NCI-60 one-dose screen, 48 h (100 = growth as untreated, 0 = no growth, -100 = all killed)
Settings in all cases: 10 µM unless noted
HCT-15 colon = test system: HCT-15 colon
HT29 colon = test system: HT29 colon
SNB-75 CNS = test system: SNB-75 CNS
SNB-19 CNS = test system: SNB-19 CNS
PC-3 prostate = test system: PC-3 prostate
SK-MEL-5 melanoma = test system: SK-MEL-5 melanoma
UACC-62 melanoma = test system: UACC-62 melanoma
LOX IMVI melanoma = test system: LOX IMVI melanoma
SK-MEL-28 melanoma = test system: SK-MEL-28 melanoma

COc1cc(/C(Cl)=C/C=C/C(=O)c2c(C)[n+]([O-])c3ccc(Cl)cc3[n+]2[O-])cc(OC)c1OC
growth (HCT-15 colon): 11.5%
growth (HT29 colon): 14.1%
growth (SNB-75 CNS): 19.8%
growth (SNB-19 CNS): 51.2%
growth (PC-3 prostate): 40%
growth (SK-MEL-5 melanoma): 14.2%
growth (UACC-62 melanoma): 21.2%
growth (LOX IMVI melanoma): -18.3% (active)
growth (SK-MEL-28 melanoma): 33.5%

CC(NNC(=S)N1CCCCCC1)c1ccc2ccccc2n1 (stereo not given)
growth (HCT-15 colon): 30.8%
growth (HT29 colon): 35.9%
growth (SNB-75 CNS): 71.4%
growth (SNB-19 CNS): 44.1%
growth (PC-3 prostate): 34.6%
growth (SK-MEL-5 melanoma): 30.9%
growth (UACC-62 melanoma): 11.3%
growth (LOX IMVI melanoma): 29.6%
growth (SK-MEL-28 melanoma): 54.7%

CSc1nc2nc3c(nc2c(=O)n1C)C(=O)c1ccccc1C3=O
growth (HCT-15 colon): -72.1% (active)
growth (HT29 colon): -21.1% (active)
growth (SNB-75 CNS): -98.3% (active)
growth (SNB-19 CNS): -66.2% (active)
growth (PC-3 prostate): -6.56% (active)
growth (SK-MEL-5 melanoma): -96.4% (active)
growth (UACC-62 melanoma): -68.2% (active)
growth (LOX IMVI melanoma): -70.9% (active)
growth (SK-MEL-28 melanoma): -60.7% (active)

COc1ccc(-c2nnc3c4[nH]cnc4ncn23)c(OC)c1
growth (HCT-15 colon): 29.2%
growth (HT29 colon): 19.5%
growth (SNB-75 CNS): 39.2%
growth (SNB-19 CNS): 96%
growth (PC-3 prostate): 40.7%
growth (SK-MEL-5 melanoma): 49%
growth (UACC-62 melanoma): 23.7%
growth (LOX IMVI melanoma): 5.63% (active)
growth (SK-MEL-28 melanoma): 84.7%

Cc1ccc2c(c1)C(=O)/C(=C\Nc1ccc(C(N)=O)cc1)C(O)O2 (stereo not given)
growth (HCT-15 colon): 85.9%
growth (HT29 colon): 105%
growth (SNB-75 CNS): 74.8%
growth (SNB-19 CNS): 106%
growth (PC-3 prostate): 76.4%
growth (SK-MEL-5 melanoma): 104%
growth (UACC-62 melanoma): 106%
growth (LOX IMVI melanoma): 85.3%
growth (SK-MEL-28 melanoma): 99.8%

CSc1nc(N)c2c(n1)N(C)C=NS2(=O)=O
growth (HCT-15 colon): 103%
growth (HT29 colon): 124%
growth (SNB-75 CNS): 93.3%
growth (SNB-19 CNS): 107%
growth (PC-3 prostate): 94.7%
growth (SK-MEL-5 melanoma): 104%
growth (UACC-62 melanoma): 97.4%
growth (LOX IMVI melanoma): 98.3%
growth (SK-MEL-28 melanoma): 122%

O=c1oc2c(cc1-c1ccc([N+](=O)[O-])cc1)C(O)Oc1ccccc1-2 (stereo not given)
growth (HCT-15 colon): 92.2%
growth (HT29 colon): 99.9%
growth (SNB-75 CNS): 111%
growth (SNB-19 CNS): 83.4%
growth (PC-3 prostate): 57.5%
growth (SK-MEL-5 melanoma): 80.4%
growth (UACC-62 melanoma): 78.7%
growth (LOX IMVI melanoma): 98.9%
growth (SK-MEL-28 melanoma): 99.4%

COc1ccc2c(c1)CC/C(=C\c1ccc(OCC(=O)Nc3nc4ccccc4s3)cc1)C2=O
growth (HCT-15 colon): 102%
growth (HT29 colon): 103%
growth (SNB-75 CNS): 95.2%
growth (SNB-19 CNS): 100%
growth (PC-3 prostate): 74.1%
growth (SK-MEL-5 melanoma): 91.6%
growth (UACC-62 melanoma): 86%
growth (LOX IMVI melanoma): -88.6% (active)
growth (SK-MEL-28 melanoma): 112%

Nc1ncnc2c1CN(Cc1ccccc1)CC2
growth (HCT-15 colon): 107%
growth (HT29 colon): 104%
growth (SNB-75 CNS): 89%
growth (SNB-19 CNS): 104%
growth (PC-3 prostate): 93.9%
growth (SK-MEL-5 melanoma): 109%
growth (UACC-62 melanoma): 107%
growth (LOX IMVI melanoma): 91.4%
growth (SK-MEL-28 melanoma): 109%

CC(=O)N1N=C(c2ccc(Nc3ccnc4cc(Cl)ccc34)cc2)CC1c1ccc(Cl)cc1 (stereo not given)
growth (HCT-15 colon): 30.1%
growth (HT29 colon): 25.9%
growth (SNB-75 CNS): 59.6%
growth (SNB-19 CNS): 65.6%
growth (PC-3 prostate): 37.8%
growth (SK-MEL-5 melanoma): -50.1% (active)
growth (UACC-62 melanoma): 44.2%
growth (LOX IMVI melanoma): 33.6%
growth (SK-MEL-28 melanoma): 45.9%

CC(=O)/C(=C/c1ccc(Cl)cc1)C(=O)c1ccccc1
growth (HCT-15 colon): 79.3%
growth (HT29 colon): 78.9%
growth (SNB-75 CNS): 81.6%
growth (SNB-19 CNS): 91.1%
growth (PC-3 prostate): 68.5%
growth (SK-MEL-5 melanoma): 94.2%
growth (UACC-62 melanoma): 82.1%
growth (LOX IMVI melanoma): -43.9% (active)
growth (SK-MEL-28 melanoma): 95.5%

O=C1/C(=C/c2ccccc2O)C(=S)SN1Cc1ccco1
growth (HCT-15 colon): 91.6%
growth (HT29 colon): 87.6%
growth (SNB-75 CNS): 70.2%
growth (SNB-19 CNS): 111%
growth (PC-3 prostate): 93.3%
growth (SK-MEL-5 melanoma): 95.8%
growth (UACC-62 melanoma): 94.4%
growth (LOX IMVI melanoma): 34.7%
growth (SK-MEL-28 melanoma): 92%

COc1c(Br)cc(C(c2cc(Br)c(OC)c(Br)c2)c2ccccc2C(=O)O)cc1Br
growth (HCT-15 colon): 115%
growth (HT29 colon): 100%
growth (SNB-75 CNS): 76.7%
growth (SNB-19 CNS): 95.9%
growth (PC-3 prostate): 89.9%
growth (SK-MEL-5 melanoma): 100%
growth (UACC-62 melanoma): 97.9%
growth (LOX IMVI melanoma): 96.6%
growth (SK-MEL-28 melanoma): 112%

Cc1ccc(C(NC(=O)c2ccccc2)c2ccc3cccnc3c2O)cc1 (stereo not given)
growth (HCT-15 colon): 28.9%
growth (HT29 colon): 22.2%
growth (SNB-75 CNS): 33.3%
growth (SNB-19 CNS): 19.9%
growth (PC-3 prostate): 26.1%
growth (SK-MEL-5 melanoma): -42.3% (active)
growth (UACC-62 melanoma): -8.42% (active)
growth (LOX IMVI melanoma): 11.1%
growth (SK-MEL-28 melanoma): 30.8%

CCOC(=O)Nc1cc(-c2ccc(C)c(NS(C)(=O)=O)c2)nn2c(C)nnc12
growth (HCT-15 colon): 9.95% (active)
growth (HT29 colon): 9.76% (active)
growth (SNB-75 CNS): 1.74% (active)
growth (SNB-19 CNS): 39.1%
growth (PC-3 prostate): 23.8%
growth (SK-MEL-5 melanoma): -57.2% (active)
growth (UACC-62 melanoma): 12.9%
growth (LOX IMVI melanoma): -22.7% (active)
growth (SK-MEL-28 melanoma): 14.3%
